Data published in the supplement of paper PMC10849652.
The full data set covers some 7,900 targets. This sample favours those with a hit. About 0.6% of all pairs of compound and target were hits.

Key:
Experiment in all cases: log2 fold change, soluble protein after heating vs DMSO (PISA); higher = thermal stabilisation; K562 cells, 10 uM, 30 min; active = over 0.2 and 3.5 SD of the protein, either way, in both replicates (recomputed)
[1] = compound: CC1=C(C=C(C=C1)NC(=O)C2=CC(=CC=C2)C(C)(C)C#N)NC3=CC4=C(C=C3)N=CN(C4=O)C
Procedure, shortened: (§1)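 K562 cells (2×10^6 cells/mL) were treated with 10 μM compound for 30 min, and aliquots were heated for 3 min over 48°C-58°C. Pooled aliquots were extracted in PBS with 0.5% NP-40 at 4°C, and the supernatant after 21,000xg for 90 min was measured by TMTpro 16plex LC-MS/MS with channel sums equalised. Reported thermal stability, relative to control samples and from duplicates, is a log2 fold change.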

[2] = compound: CC1=C(C=C(C=C1)NC(=O)C2=CC(=CC=C2)N(C)C)NC(=O)C3=CC=C(C=C3)O
Procedure, shortened: as §1

[3] = compound: CC1=CC=C(C=C1)SC2=C3C=C(SC3=CN=C2)C(=O)N
Procedure, shortened: as §1

[4] = compound: CC1=NC(=CC=C1)C2=C(N=C(N2)C(C)(C)C)C3=CC4=NC=CN=C4C=C3
Procedure, shortened: as §1

[5] = compound: CCCCN(Cc1ccc(C(=O)NO)cc1)C(=O)Nc1ccccc1 [Nexturastat A]
Procedure, shortened: as §1

[6] = compound: CCCS(=O)(=O)Nc1ccc(F)c(C(=O)c2c[nH]c3ncc(-c4ccc(Cl)cc4)cc23)c1F [vemurafenib]
Procedure, shortened: as §1

[7] = compound: CCCS(=O)(=O)Nc1ccc(F)c(C(=O)c2c[nH]c3ncc(Cl)cc23)c1F
Procedure, shortened: as §1

[8] = compound: CCCc1cc(C)[nH]c(=O)c1CNC(=O)c1cc(-c2ccnc(N3CCN(C)CC3)c2)cc2c1cnn2C(C)C
Procedure, shortened: as §1

[9] = compound: CCN(CC)Cc1ccc2cc(COC(=O)Nc3ccc(C(=O)NO)cc3)ccc2c1 [givinostat]
Procedure, shortened: as §1

[10] = compound: CCN(CCCOc1ccc2c(Nc3cc(CC(=O)Nc4cccc(F)c4)[nH]n3)ncnc2c1)CCOP(=O)(O)O [barasertib]
Procedure, shortened: as §1

[11] = compound: CC[C@@H]1C(=O)N(C)c2cnc(Nc3ccc(C(=O)NC4CCN(C)CC4)cc3OC)nc2N1C1CCCC1
Procedure, shortened: as §1

[12] = compound: CC[C@@H]1C(=O)N(C)c2cnc(Nc3ccc(C(=O)N[C@H]4CC[C@H](N5CCN(CC6CC6)CC5)CC4)cc3OC)nc2N1C(C)C [volasertib]
Procedure, shortened: as §1

[13] = compound: CC[C@H](C)N1C=C(C2=C(C=C(C=C21)C3=CN=C(C=C3)N4CCNCC4)C(=O)NCC5=C(C=C(NC5=O)C)C)C
Procedure, shortened: as §1

[14] = compound: CC[C@H](C)[C@@H](C(=O)N[C@@H]([C@@H](C)O)C(=O)N[C@@H](CC(C)C)C(=O)[C@]1(CO1)C)NC(=O)[C@H]([C@@H](C)CC)N(C)C(=O)C [epoxomicin]
Procedure, shortened: as §1

[15] = compound: CCn1c(C(=O)N(C2CC2)C2CC2)cc2c3c(ncn3C)c(Nc3cc(C)n(C)n3)nc21
Procedure, shortened: as §1

[16] = compound: CCn1cc(-c2ccnc3[nH]c(-c4cccc(CN(C)C)c4)cc23)c(-c2ccc(NC(=O)N(C)C)cc2)n1
Procedure, shortened: as §1

[17] = compound: CN(C)CC(=O)Nc1ccc2[nH]c(=O)c3ccccc3c2c1
Procedure, shortened: as §1

[18] = compound: CN(CCOC1=CC=C(C=C1)C[C@H]2C(=O)NC(=O)S2)C3=CC=CC=N3 (racemic) [rosiglitazone]
Procedure, shortened: as §1

[19] = compound: CN1C2=C(C3=C1C(=O)N(N=C3)CC4=CC(=CC=C4)N)SC(=C2)S(=O)C
Procedure, shortened: as §1

[20] = compound: CN1CCC(CNc2ccc3ncc(-c4cccc(OC(F)(F)F)c4)n3n2)CC1
Procedure, shortened: as §1

Measured: log2 fold change

SLC25A39 (UniProt Q9BZJ4)
inactive: [1] -0.029 | [2] 0.011 | [3] 0.207 | [4] 0.129 | [5] -0.037 | [6] -0.019 | [7] -0.048 | [8] -0.133 | [9] -0.092 | [10] 0.088 | [11] 0.029 | [12] -0.06 | [13] 0.087 | [14] 0.081 | [15] 0.096 | [16] -0.12 | [17] 0.06 | [18] -0.03 | [19] 0.012
active: [20] -0.82

TMBIM1 (UniProt Q969X1)
Chain of UniProt Q969X1 (Q969X1 whole entry, looked up): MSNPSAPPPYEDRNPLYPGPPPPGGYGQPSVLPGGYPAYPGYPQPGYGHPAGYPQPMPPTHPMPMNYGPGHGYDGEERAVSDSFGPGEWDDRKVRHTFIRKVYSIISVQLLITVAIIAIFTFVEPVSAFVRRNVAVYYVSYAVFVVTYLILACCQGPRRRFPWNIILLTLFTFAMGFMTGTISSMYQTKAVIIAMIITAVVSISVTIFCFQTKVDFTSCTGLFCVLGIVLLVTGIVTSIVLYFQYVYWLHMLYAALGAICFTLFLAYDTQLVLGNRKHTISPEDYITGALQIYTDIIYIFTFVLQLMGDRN
inactive: [1] 0.113 | [2] -0.055 | [3] 0.09 | [5] -0.02 | [6] -0.132 | [7] 0.185 | [8] -0.134 | [9] 0.004 | [10] -0.057 | [11] 0.086 | [12] 0.002 | [13] -0.014 | [14] -0.033 | [15] 0.034 | [16] 0.044 | [17] 0.029 | [18] -0.013 | [19] -0.035 | [20] -0.03

TM7SF3 (UniProt Q9NS93)
Chain of UniProt Q9NS93 (Q9NS93 whole entry, looked up): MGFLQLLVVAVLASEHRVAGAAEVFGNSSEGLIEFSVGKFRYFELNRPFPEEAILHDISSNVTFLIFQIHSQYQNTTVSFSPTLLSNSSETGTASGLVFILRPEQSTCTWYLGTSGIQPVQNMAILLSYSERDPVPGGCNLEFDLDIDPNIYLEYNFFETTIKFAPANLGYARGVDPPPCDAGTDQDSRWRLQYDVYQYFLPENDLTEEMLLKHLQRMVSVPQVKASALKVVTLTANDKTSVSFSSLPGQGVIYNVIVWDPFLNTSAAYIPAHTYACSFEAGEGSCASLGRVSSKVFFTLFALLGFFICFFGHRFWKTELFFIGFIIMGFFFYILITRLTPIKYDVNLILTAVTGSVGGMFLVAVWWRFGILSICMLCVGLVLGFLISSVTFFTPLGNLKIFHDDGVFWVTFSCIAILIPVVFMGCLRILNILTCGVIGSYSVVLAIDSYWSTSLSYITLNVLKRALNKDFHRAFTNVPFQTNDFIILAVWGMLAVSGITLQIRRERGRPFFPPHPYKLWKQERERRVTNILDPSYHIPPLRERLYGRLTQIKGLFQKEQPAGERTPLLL
inactive: [1] -0.033 | [2] -0.054 | [3] 0.005 | [4] 0.017 | [7] -0.019 | [8] -0.027 | [9] 0.06 | [10] 0.045 | [11] -0.136 | [12] -0.178 | [13] -0.074 | [15] -0.006 | [18] -0.022 | [19] 0.025

STRN (UniProt O43815)
Chain of UniProt O43815 (O43815 whole entry, looked up): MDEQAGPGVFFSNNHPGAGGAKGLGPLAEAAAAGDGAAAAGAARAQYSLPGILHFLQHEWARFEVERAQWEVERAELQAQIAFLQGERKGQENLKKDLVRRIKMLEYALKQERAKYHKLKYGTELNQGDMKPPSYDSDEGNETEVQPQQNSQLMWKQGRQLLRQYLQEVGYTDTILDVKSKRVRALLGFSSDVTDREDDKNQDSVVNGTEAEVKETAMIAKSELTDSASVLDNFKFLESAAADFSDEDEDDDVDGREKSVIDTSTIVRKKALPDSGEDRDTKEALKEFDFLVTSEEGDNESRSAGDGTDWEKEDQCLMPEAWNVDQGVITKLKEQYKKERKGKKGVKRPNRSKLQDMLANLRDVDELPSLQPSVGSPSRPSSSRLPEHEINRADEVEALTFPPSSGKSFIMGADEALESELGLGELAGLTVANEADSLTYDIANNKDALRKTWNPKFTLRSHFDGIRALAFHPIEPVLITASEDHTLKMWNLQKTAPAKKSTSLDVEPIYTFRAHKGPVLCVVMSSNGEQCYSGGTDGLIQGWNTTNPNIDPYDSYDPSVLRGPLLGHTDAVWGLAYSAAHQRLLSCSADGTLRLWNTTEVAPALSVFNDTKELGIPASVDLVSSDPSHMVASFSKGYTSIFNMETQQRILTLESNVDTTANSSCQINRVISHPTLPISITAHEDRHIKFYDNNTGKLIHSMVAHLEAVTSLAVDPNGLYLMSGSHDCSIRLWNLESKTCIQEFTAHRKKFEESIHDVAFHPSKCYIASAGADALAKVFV
inactive: [1] -0.019 | [2] -0.046 | [3] 0.019 | [4] -0.024 | [5] 0.001 | [6] 0.073 | [7] 0.035 | [8] -0.038 | [9] 0.002 | [10] 0.045 | [11] -0.031 | [12] -0.031 | [13] 0.026 | [14] 0.046 | [15] 0.007 | [16] -0.046 | [17] 0.02 | [18] 0.003 | [19] -0.031 | [20] 0.073

TIMM10B (UniProt Q9Y5J6)
Chain of UniProt Q9Y5J6 (Q9Y5J6 whole entry, looked up): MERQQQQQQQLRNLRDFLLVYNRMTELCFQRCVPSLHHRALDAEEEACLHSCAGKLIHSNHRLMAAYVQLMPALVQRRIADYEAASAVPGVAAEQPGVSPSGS
inactive: [1] -0.053 | [2] -0.075 | [3] 0.018 | [5] -0.05 | [6] 0.073 | [7] -0.077 | [8] -0.057 | [9] 0.061 | [10] 0.067 | [11] 0.033 | [12] -0.011 | [13] -0.064 | [14] 0.274 | [15] 0.115 | [16] -0.033 | [17] -0.12 | [18] -0.041 | [19] 0.063 | [20] 0.131

SMARCB1 (UniProt Q12824)
Chain of UniProt Q12824 (Q12824 whole entry, looked up): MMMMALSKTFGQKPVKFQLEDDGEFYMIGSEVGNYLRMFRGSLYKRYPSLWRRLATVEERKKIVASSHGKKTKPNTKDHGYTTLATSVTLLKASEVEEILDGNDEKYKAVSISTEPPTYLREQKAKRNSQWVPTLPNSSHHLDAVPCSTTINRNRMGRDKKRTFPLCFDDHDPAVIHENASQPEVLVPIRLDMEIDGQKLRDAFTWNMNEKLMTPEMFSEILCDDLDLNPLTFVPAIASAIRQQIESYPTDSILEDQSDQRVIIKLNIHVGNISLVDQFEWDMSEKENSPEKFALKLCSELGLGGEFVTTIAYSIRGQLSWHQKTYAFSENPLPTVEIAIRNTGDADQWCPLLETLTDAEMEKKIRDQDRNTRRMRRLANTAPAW
inactive: [1] 0.188 | [4] 0.101 | [6] 0.065 | [11] -0.058 | [16] 0.053 | [17] -0.116 | [19] 0.127 | [20] -0.222

STK38L (UniProt Q9Y2H1)
Chain of UniProt Q9Y2H1 (Q9Y2H1 whole entry, looked up): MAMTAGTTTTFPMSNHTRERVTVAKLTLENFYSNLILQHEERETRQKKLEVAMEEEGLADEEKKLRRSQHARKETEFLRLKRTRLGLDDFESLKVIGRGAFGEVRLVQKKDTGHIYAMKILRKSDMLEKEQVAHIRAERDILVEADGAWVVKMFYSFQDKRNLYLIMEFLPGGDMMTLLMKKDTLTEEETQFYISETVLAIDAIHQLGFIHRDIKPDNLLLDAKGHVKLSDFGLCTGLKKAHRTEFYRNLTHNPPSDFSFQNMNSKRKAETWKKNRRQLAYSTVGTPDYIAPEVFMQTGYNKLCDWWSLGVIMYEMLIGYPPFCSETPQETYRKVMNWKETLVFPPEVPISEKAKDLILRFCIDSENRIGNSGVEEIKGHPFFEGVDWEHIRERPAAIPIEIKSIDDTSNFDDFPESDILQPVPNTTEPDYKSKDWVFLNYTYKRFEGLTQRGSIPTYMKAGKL
inactive: [1] -0.044 | [2] 0.165 | [4] 0.056 | [5] -0.074 | [6] -0.038 | [8] 0.079 | [9] -0.016 | [10] 0.064 | [11] 0.071 | [13] -0.011 | [14] 0.071 | [15] 0.031 | [16] -0.015 | [17] -0.045 | [18] 0.024 | [19] -0.029 | [20] 0.016

TDP1 (UniProt Q9NUW8)
inactive: [9] 0.112 | [15] -0.11

SSB (UniProt E7ERC4)
inactive: [6] 0.264 | [8] 0.283 | [16] -0.076 | [17] -0.154 | [19] -0.34 | [20] 0.266

TM7SF2 (UniProt O76062)
Chain of UniProt O76062 (O76062 whole entry, looked up): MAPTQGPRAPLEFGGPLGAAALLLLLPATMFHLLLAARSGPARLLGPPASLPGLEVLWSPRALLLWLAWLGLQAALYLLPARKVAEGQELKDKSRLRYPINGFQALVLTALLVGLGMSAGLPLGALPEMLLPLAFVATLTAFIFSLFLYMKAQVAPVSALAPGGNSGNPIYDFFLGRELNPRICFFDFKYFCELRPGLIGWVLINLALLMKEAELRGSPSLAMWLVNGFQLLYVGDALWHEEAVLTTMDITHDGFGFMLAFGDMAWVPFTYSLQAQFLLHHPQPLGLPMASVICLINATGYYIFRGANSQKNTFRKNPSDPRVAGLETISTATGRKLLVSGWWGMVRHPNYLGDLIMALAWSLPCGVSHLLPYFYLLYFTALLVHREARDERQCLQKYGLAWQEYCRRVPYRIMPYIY
inactive: [1] 0.051 | [2] 0.015 | [3] -0.045 | [6] 0.252 | [7] 0.123 | [9] 0.18 | [13] -0.022 | [15] -0.111 | [17] -0.435 | [19] 0.031
active: [12] 0.907

SNRK (UniProt Q9NRH2)
inactive: [1] -0.029 | [3] 0.066 | [4] 0.225 | [7] 0.07 | [11] -0.157 | [12] -0.085 | [19] -0.011

TAF6L (UniProt Q9Y6J9)
inactive: [1] -0.042 | [2] 0.114 | [3] -0.055 | [7] -0.059 | [8] 0.091 | [9] 0.075 | [13] 0.118 | [15] -0.179 | [16] -0.04 | [19] 0.081 | [20] -0.126
active: [12] -0.537

SPAG9 isoform 4 (UniProt O60271)
inactive: [1] 0.184 | [2] -0.025 | [4] -0.038 | [6] 0.174 | [8] 0.028 | [9] 0.021 | [10] 0.176 | [11] -0.192 | [13] 0.093 | [15] -0.066 | [17] -0.093 | [18] -0.029

SLC35B1 isoform 2 (UniProt P78383)
Chain of UniProt P78383 (P78383 whole entry, looked up): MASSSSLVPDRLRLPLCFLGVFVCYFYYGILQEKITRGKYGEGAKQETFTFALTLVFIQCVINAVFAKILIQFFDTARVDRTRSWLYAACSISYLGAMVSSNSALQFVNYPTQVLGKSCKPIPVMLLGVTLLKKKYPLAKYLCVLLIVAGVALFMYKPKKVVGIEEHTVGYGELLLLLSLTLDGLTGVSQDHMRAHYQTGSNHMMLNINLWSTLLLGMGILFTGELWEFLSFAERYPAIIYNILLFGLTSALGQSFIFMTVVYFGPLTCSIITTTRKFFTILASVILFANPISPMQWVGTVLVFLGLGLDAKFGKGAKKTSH
inactive: [1] 0.165 | [2] -0.109 | [4] 0.054 | [5] 0.072 | [6] 0.267 | [8] -0.221 | [9] 0.069 | [10] -0.055 | [11] 0.123 | [13] -0.017 | [14] 0.066 | [15] 0.001 | [17] 0.075 | [18] 0.044 | [19] -0.111

SLC46A1 (UniProt Q96NT5)
Chain of UniProt Q96NT5 (Q96NT5 whole entry, looked up): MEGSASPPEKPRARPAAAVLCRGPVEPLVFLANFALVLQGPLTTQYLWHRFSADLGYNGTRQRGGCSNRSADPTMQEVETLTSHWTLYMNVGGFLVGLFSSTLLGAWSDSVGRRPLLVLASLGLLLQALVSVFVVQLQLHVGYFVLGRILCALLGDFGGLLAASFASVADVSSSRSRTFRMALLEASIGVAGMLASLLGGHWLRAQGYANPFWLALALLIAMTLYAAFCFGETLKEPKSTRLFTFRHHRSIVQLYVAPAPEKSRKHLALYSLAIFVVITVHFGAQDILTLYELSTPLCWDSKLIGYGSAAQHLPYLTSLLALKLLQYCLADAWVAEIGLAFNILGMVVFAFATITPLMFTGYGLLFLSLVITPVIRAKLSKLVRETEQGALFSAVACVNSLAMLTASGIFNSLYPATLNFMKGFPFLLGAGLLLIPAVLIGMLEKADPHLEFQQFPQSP
inactive: [6] 0.056 | [9] 0.011 | [11] 0.156 | [15] -0.072 | [16] -0.072 | [17] -0.041 | [20] 0.087

SMPD4 isoform 2 (UniProt Q9NXE4)
inactive: [3] 0.162 | [4] -0.023 | [6] -0.301 | [7] 0.099 | [8] -0.035 | [10] 0.034 | [12] -0.234 | [16] -0.236 | [17] -0.044 | [18] -0.047 | [19] 0.056 | [20] -0.441

TEX30 (UniProt Q5JUR7)
Chain of UniProt Q5JUR7 (Q5JUR7 whole entry, looked up): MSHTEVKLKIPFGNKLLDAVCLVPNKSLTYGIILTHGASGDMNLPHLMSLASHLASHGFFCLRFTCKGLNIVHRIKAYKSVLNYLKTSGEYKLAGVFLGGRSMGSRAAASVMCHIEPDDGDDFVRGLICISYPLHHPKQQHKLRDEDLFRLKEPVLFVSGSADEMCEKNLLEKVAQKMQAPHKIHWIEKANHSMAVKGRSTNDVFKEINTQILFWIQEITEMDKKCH
inactive: [2] -0.182 | [3] 0.047 | [4] -0.062 | [5] 0.009 | [6] 0.138 | [7] 0.037 | [8] -0.119 | [9] -0.146 | [10] 0.019 | [12] -0.221 | [13] -0.044 | [14] 0.007 | [15] -0.005 | [16] 0.079 | [17] 0.075 | [18] 0.028 | [19] 0.046
active: [20] -0.601

TAOK2 (UniProt Q9UL54)
inactive: [2] 0.024 | [3] 0.062 | [4] 0.08 | [7] 0.051 | [8] 0.007 | [9] -0.363 | [11] 0.024 | [12] -0.061 | [13] -0.006 | [14] -0.01 | [15] -0.277 | [16] -0.076 | [20] 0.01
active: [5] 0.487

TCOF1 isoform 3 (UniProt Q13428)
inactive: [1] -0.051 | [2] 0.262 | [5] -0.429 | [9] 0.047 | [11] 0.001 | [14] -0.352 | [15] 0.03 | [16] 0.155 | [20] -0.436

THAP9 (UniProt Q9H5L6)
Chain of UniProt Q9H5L6 (Q9H5L6 whole entry, looked up): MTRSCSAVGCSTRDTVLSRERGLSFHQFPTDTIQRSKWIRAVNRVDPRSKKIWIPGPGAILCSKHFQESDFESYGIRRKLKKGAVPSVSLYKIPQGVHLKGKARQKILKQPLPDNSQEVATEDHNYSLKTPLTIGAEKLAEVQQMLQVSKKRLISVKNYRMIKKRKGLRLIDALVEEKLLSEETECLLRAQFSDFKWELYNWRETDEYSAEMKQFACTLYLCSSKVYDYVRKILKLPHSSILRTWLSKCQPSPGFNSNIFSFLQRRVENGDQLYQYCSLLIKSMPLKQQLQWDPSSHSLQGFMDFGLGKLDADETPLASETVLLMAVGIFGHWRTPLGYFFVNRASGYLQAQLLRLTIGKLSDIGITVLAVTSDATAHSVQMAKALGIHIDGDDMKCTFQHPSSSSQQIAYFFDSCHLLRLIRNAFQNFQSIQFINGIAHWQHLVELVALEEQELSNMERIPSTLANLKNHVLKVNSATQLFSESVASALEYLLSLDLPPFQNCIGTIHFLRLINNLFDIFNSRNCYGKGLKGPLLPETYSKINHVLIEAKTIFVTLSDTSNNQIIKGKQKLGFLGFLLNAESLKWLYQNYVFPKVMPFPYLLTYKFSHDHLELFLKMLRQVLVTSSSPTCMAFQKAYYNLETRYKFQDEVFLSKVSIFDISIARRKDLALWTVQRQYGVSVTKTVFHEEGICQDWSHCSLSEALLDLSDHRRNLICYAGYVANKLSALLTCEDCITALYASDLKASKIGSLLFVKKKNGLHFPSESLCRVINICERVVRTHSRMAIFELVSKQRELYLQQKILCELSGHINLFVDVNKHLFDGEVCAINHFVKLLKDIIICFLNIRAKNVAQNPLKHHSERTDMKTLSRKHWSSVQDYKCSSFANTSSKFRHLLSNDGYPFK
inactive: [2] 0.017 | [4] -0.065 | [8] -0.463 | [10] 0.121 | [13] -0.167 | [18] 0.008 | [19] -0.039
